Laboratory results reported in PubChem BioAssay AID504339 (National Center for Advancing Translational Sciences (NCATS), 2011).
Among all 390,000 compounds or so, about 17,000 (4.4%) were called active. About 8% were inconclusive and are not listed. This is one part of a sample in which actives are shown more often than they occur. Unmarked numbers belong to inactive results. Calls come from the whole dose curve; as a rule, active = well fitted inhibition curve with a large enough effect; inconclusive = small, poorly fitted or top-dose-only effect; inactive = no such curve, though single readings can be large or run the other way.

Molecular target: Lysine-specific demethylase 4A (Homo sapiens) (UniProt O75164)
Sequence (O75164 whole entry, looked up, the tested form may be a part): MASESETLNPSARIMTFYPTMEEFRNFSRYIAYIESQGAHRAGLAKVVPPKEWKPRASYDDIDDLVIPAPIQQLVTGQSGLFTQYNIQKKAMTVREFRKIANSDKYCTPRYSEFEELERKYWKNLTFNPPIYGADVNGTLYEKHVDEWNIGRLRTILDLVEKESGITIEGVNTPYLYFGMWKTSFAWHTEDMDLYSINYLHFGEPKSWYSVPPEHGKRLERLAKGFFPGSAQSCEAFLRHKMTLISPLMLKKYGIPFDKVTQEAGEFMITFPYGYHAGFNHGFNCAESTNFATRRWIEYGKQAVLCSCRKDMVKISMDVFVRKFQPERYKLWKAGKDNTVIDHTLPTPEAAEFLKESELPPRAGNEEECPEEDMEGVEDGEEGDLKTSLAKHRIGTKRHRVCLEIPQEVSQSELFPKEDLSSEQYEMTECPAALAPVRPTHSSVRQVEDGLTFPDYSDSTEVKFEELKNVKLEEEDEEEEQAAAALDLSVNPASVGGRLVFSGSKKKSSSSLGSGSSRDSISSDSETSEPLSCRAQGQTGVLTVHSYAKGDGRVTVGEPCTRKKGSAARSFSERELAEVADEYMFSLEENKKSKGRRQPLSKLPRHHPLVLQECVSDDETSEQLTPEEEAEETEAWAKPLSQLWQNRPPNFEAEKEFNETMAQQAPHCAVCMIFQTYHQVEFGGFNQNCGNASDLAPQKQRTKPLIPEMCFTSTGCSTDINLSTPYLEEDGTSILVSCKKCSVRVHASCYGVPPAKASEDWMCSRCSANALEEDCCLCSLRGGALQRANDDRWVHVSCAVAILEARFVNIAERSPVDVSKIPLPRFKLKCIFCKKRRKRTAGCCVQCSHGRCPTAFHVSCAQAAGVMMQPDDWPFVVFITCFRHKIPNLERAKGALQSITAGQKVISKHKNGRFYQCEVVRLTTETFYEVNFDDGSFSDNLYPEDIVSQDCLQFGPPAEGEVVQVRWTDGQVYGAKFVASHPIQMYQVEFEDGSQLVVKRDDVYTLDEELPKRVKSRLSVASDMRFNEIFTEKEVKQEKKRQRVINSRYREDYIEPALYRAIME
Assay: qHTS Assay for Inhibitors of JMJD2A-Tudor Domain; note: nearly all actives have a fitted effect of over 50% in size
Details: AlphaScreen JMJD2A-Tudor / H3K4me3 peptide binding; series mostly up to 114 µM; activity change, negative = inhibition: at the top concentration
% is set by controls: 0 for no effect and ±100 for the full control effect; potency is the fitted concentration of half-maximal effect.

SMILES | activity change, negative = inhibition [%] | Potency
Cc1ccccc1-c1nc2cc(NC(=O)c3cccc(OCCC(C)C)c3)ccc2o1 | -6.21 | 
Cc1ccc(NCc2n[nH]c(=S)n2-c2ccccc2)cc1Cl | -18.5 | 
Cc1ccc(-n2ncc3c(=O)n(Cc4cccc(C(F)(F)F)c4)cnc32)cc1C | 0.336 | 
O=C(Nc1ccccc1)C1CC(=O)n2c(nc3ccccc32)N1 (stereo not given) |  | 8.91 µM (active)
O=C(c1ccc(CS(=O)(=O)c2ccccc2)o1)N1CCN(c2ccccc2)CC1 |  | 56.2 µM (active)
Cc1ccc(N(C)C(=O)C2CCN(S(=O)(=O)c3ccc4c(c3)CCCN4C(=O)C3CCC3)CC2)cc1 | -11.6 | 
COc1ccc(N2CCN(Cc3nc4c(c(=O)[nH]c(=O)n4C)n3Cc3ccc(Cl)cc3)CC2)cc1 | -17.5 | 
COc1cc(/C=C2/SC(=S)N(Cc3ccccc3)C2=O)cc(OC)c1O |  | 3.55 µM (active)
Cc1[nH]n(-c2ccccc2)c(=O)c1CCOC(=O)c1ccc(C(F)(F)F)cc1 | -10.1 | 
CCOC(=O)C1CCN(S(=O)(=O)c2cc(F)ccc2OC)CC1 | -5.63 | 
COCCCNC(=S)NC(=O)c1ccc([N+](=O)[O-])cc1 | -20 | 
CCOC(=O)C1CCCN(C(=O)Cn2ncc3c(C)n(Cc4ccc(F)cc4)c(C)c3c2=O)C1 (stereo not given) | -21.8 | 
O=C(COc1ccccc1Cl)Nc1ccc2nc(SCC(=O)N3CCCC3)sc2c1 | -12.6 | 
Cc1cccc(C)c1-n1ncc(C(=O)NCCCN2CCCCC2)c1C1CCN(C(=O)OC(C)(C)C)CC1 | 1.94 | 
Cc1ccc(NC(=S)NCCc2ccc(Cl)cc2)c(C)c1 | -19.4 | 
CCCCN1C(=O)/C(=C2/C=CC=CN2C)SC1=S |  | 44.7 µM (active)
CCOC(=O)CNC(=O)c1cc2c(=O)n3cccc(C)c3nc2s1 | 6.48 | 
O=S(=O)(c1cccs1)N1CCN(Cc2ccccc2)CC1 | -5.93 | 
CCOC(=O)c1ccccc1NC(=O)c1nn(-c2ccc(OC)c(Cl)c2)c(=O)c2c1c1ccccc1n2C | 0 | 
COc1ccc(N(CC(=O)NCC2CCCO2)C(=O)CCC(=O)Nc2nccs2)c(OC)c1 (stereo not given) | -22.1 | 

SMILES | activity change, negative = inhibition [%] | Potency
CC(C)(C)OC(=O)N1CCC(NC(=O)c2[nH]cnc2C(=O)N[C@@H](Cc2ccccc2)C(=O)OCc2ccccc2)CC1 | -31.4 | 
O=C(NCCc1ccccc1)C(=O)NCC(c1ccco1)S(=O)(=O)c1ccccc1 (stereo not given) | -9.42 | 
Cc1c(C)n2c(SCC(=O)N3CCCC3)nnc2[nH]c1=O | 1.7 | 
CC(O)CNCCOc1cccc(Oc2ccccc2)c1 (stereo not given) |  | 3.55 µM (active)
Cc1ccc(S(=O)(=O)N2CCN(S(=O)(=O)N3CCOCC3)CC2)cc1 | -9.43 | 
Cc1cccc(C(CC(=O)NCC2(c3ccccc3)CCCC2)c2ccccc2)c1O (stereo not given) | -5.84 | 
O=C(NC1CCN(C(=S)Nc2ccc(Cl)cc2)CC1)C1CCCCC1 | -8.8 | 
COc1ccc(-n2c(=O)c3ccccc3n(Cc3ccccc3Cl)c2=O)cc1 | -5.46 | 
Cc1ccc(N2CC(NC(=O)Cc3cccs3)CC2=O)cc1 (stereo not given) | -0.325 | 
Cc1ccc(-c2ccc(/C=C(\C#N)C(N)=S)o2)c([N+](=O)[O-])c1 |  | 14.1 µM (active)
O=C(CC1N=C2c3ccccc3N=C(SCc3cccc(Cl)c3)N2C1=O)NCc1ccc2c(c1)OCO2 (stereo not given) | -21.7 | 
COc1ccc(Nc2ncc(F)c(N3CCOCC3)n2)cc1 | -20.2 | 
CC(=O)c1ccc(NC(=O)C2CCN(S(=O)(=O)c3c(C)noc3/C=C/c3ccc(C)cc3)CC2)cc1 | -16.6 | 
COc1cnc(-c2ccccn2)nc1Oc1ccc(C(C)(C)C)cc1 |  | 31.6 µM (active)
Clc1c(OCCCn2ccnc2)ccc2ccccc12 |  | 56.2 µM (active)
CC(=O)O[C@H]1c2ccccc2-c2ccccc2[C@@H]1OC(C)=O | 11 | 
CC(CN1CCCCC1)OC(=O)c1ccccc1Cl (stereo not given) | -24.7 | 
CCn1c2ccccc2c2nnc(N3CCN(c4cc(C)ccc4C)CC3)nc21 | -12.2 | 
COc1ccc(Cl)cc1NC(=O)CN(C)Cc1ccc(OC)c(OC)c1 |  | 1.26 µM (active)
COc1ccc(-c2nc3sc(CCNS(=O)(=O)c4ccc(F)c(C)c4)c(C)n3n2)cc1 | -9.42 | 

SMILES | activity change, negative = inhibition [%] | Potency
CCN(C(=O)Cn1c(=O)nc(-c2ccccc2)c2cc(Cl)ccc21)c1cccc(C)c1 | -7.95 | 
CCc1cccc(-n2nnc(-c3nsc(NC(=O)c4ccc(C)cc4)n3)c2C)c1 | -18.2 | 
COc1ccc(C2Nc3ccccc3C(=O)N2Cc2ccc(Cl)cc2)cc1COc1ccc(NC(C)=O)cc1 (stereo not given) | -10.9 | 
CC(C)CC(=O)N1CCN(Cc2ccccc2Br)CC1 |  | 17.8 µM (active)
CCOC(=O)c1ccc(N2C(=O)c3[nH]nc(-c4ccccc4)c3C2c2ccc(C(C)C)cc2)cc1 (stereo not given) | -35.3 | 
Cc1ccccc1Nc1c([N+](=O)[O-])ccc2nonc12 | -24.2 | 
COc1ccc(Cc2nc3ccc(C(=O)NCc4ccc(OC)cc4OC)cc3o2)cc1 | -23.6 | 
Cc1ccccc1Cn1nc(C)c(NC(=O)c2cc(-c3ccc(F)cc3)on2)c1C | -2.73 | 
O=C(CSc1nc2nccnc2c(=O)n1CCc1c[nH]c2ccccc12)Nc1ccccc1F | -7.57 | 
COc1c(O)cc2oc(-c3ccc(O)c(O)c3)cc(=O)c2c1O |  | 31.6 µM (active)
Cc1cccc(N2CCN(C(=O)c3ccc(Nc4nc5ccccc5n5nnnc45)cc3)CC2)c1C | -9.59 | 
Cc1ccc(-c2nc3ccccn3c2Nc2c(C)cccc2C)o1 |  | 50.1 µM (active)
CCC(C)NCCOCCOc1ccc(Br)cc1C (stereo not given) |  | 28.2 µM (active)
CC1CCCN(c2nc3c(S(=O)(=O)c4ccc(C(C)C)cc4)nnn3c3ccsc23)C1 (stereo not given) | 6.96 | 
COc1ccccc1CNC(=O)NCc1noc2ccc(C)cc12 | 7.33 | 
O=C(CCCOc1ccccc1)NCc1ccco1 | -7.14 | 
Cc1cccc(-n2c(C)cc(/C=N/NC(N)=S)c2C)c1 |  | 56.2 µM (active)
CCCCCC(=O)NC(=S)NNC(=O)c1ccc([N+](=O)[O-])cc1 |  | 28.2 µM (active)
COc1ccc(Cl)cc1NC(=O)CSc1nc2ccccc2c2nc(-c3ccccc3)nn12 | -16.3 | 
Cc1cc(C)cc(NC(=O)Cc2csc(C)n2)c1 | -19.5 | 
